{"source": "PubChem BioAssay (NCI)", "key": {"[1]": {"assay": "NCI Yeast Anticancer Drug Screen. Data for the rad52 strain (AID 147);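 also: 0% = growth of vehicle-treated control cultures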", "settings": "S. cerevisiae rad52 mutant growth inhibition, active compounds read high", "summary_of_the_method": "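DNA repair-defective yeast; compound exposure; growth scored against vehicle controls.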"}, "[2]": {"assay": "NCI Yeast Anticancer Drug Screen. Data for the wt1 strain (AID 149);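 also: 0% = growth of vehicle-treated wt1 cultures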", "settings": "S. cerevisiae wt1 strain (SPY 50644) growth inhibition, active compounds read high", "summary_of_the_method": "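Growth inhibition read against vehicle controls after compound exposure of the wt1 yeast strain.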"}, "[3]": {"assay": "NCI Yeast Anticancer Drug Screen. Data for the rad50EPP+ strain (AID 151);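 also: 0% = growth of vehicle-treated control cultures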", "settings": "S. cerevisiae rad50 mutant strain, active compounds read high", "summary_of_the_method": "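rad50EPP+ yeast treated with test compounds. Readout: growth vs vehicle control.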"}, "[4]": {"assay": "NCI Yeast Anticancer Drug Screen. Data for the mgt1 strain (AID 153)", "settings": "S. cerevisiae mgt1 mutant growth inhibition, active compounds read high", "summary_of_the_method": "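Growth inhibition relative to vehicle controls was scored for the mgt1 yeast strain after compound exposure.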"}, "[5]": {"assay": "NCI Yeast Anticancer Drug Screen. Data for the rad50 strain (AID 155);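 also: 0% = growth of vehicle-only cultures of the same strain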", "settings": "S. cerevisiae rad50 strain growth inhibition, active compounds read high", "summary_of_the_method": "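Readout: growth inhibition relative to vehicle-treated cultures. Compound exposure was carried out in a genetically defined yeast strain deficient in DNA damage repair.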"}, "[6]": {"assay": "NCI Yeast Anticancer Drug Screen. Data for the mec2-1 strain (AID 157)", "settings": "S. cerevisiae mec2-1 strain, active compounds read high", "summary_of_the_method": "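Growth inhibition is read against vehicle-treated controls after compound exposure of the mec2-1 yeast strain, which is defective in DNA damage repair or cell cycle control.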"}, "[7]": {"assay": "NCI Yeast Anticancer Drug Screen. Data for the rad14 strain (AID 159);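 also: 0% = growth of vehicle-treated control cultures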", "settings": "S. cerevisiae rad14 strain growth inhibition, active compounds read high", "summary_of_the_method": "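Growth inhibition vs vehicle controls; genetically altered yeast strain (DNA damage repair defect) treated with test compounds.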"}, "[8]": {"assay": "NCI Yeast Anticancer Drug Screen. Data for the sgs1 mgt1 strain (AID 161);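 also: 0% = growth of cultures given vehicle only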", "settings": "S. cerevisiae sgs1 mgt1 strain, active compounds read high", "summary_of_the_method": "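Growth of a repair-deficient yeast mutant was monitored after compound treatment and expressed as inhibition relative to vehicle-treated cultures.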"}, "[9]": {"assay": "NCI Yeast Anticancer Drug Screen. Data for the CLN2oe strain (AID 163);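 also: 0% = growth of vehicle-only control cultures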", "settings": "S. cerevisiae CLN2oe strain, active compounds read high", "summary_of_the_method": "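Compound-treated yeast; growth vs vehicle ctrl = % inhibition. Genetically altered strain (cell-cycle control).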"}, "[10]": {"assay": "NCI Yeast Anticancer Drug Screen. Data for the bub3 strain (AID 167)", "settings": "S. cerevisiae bub3 mutant strain, active compounds read high", "summary_of_the_method": "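Readout: yeast growth inhibition, expressed relative to vehicle-only wells. The test organism is a mutant strain from a panel with lesions in DNA repair or checkpoint genes.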"}, "[11]": {"assay": "NCI Yeast Anticancer Drug Screen. Data for the wt2 strain (AID 169);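 also: 0% = growth of vehicle-treated yeast cultures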", "settings": "S. cerevisiae wt2 strain growth inhibition, active compounds read high", "summary_of_the_method": "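Compound exposure of yeast; growth compared with vehicle controls; inhibition reported.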"}, "[12]": {"assay": "NCI Yeast Anticancer Drug Screen. Data for the mlh1 strain (AID 171);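 also: 0% = growth of vehicle-treated control cultures of the same strain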", "settings": "S. cerevisiae mlh1 strain growth inhibition, active compounds read high", "summary_of_the_method": "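Compounds are applied to a genetically altered yeast strain, and its growth is compared with that of vehicle-treated cultures to give percent inhibition.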"}, "[13]": {"assay": "NCI Yeast Anticancer Drug Screen. Data for the sgs1 strain (AID 173);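 also: 0% = growth of vehicle-only control cultures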", "settings": "S. cerevisiae sgs1 mutant, active compounds read high", "summary_of_the_method": "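Compounds applied to genetically altered yeast; growth compared with vehicle-treated cultures to give % inhibition.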"}, "[14]": {"assay": "NCI Yeast Anticancer Drug Screen. Data for the mlh1 rad18 strain (AID 175)", "settings": "S. cerevisiae mlh1 rad18 strain growth inhibition, active compounds read high", "summary_of_the_method": "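Cells of a genetically altered yeast strain, deficient in DNA damage repair, were treated with compound. Their growth was then compared with that of vehicle-treated cultures to give inhibition.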"}, "[15]": {"assay": "NCI Yeast Anticancer Drug Screen. Data for the rad18 strain (AID 177)", "settings": "S. cerevisiae rad18 mutant growth inhibition, active compounds read high", "summary_of_the_method": "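Compounds are applied to a repair-deficient yeast strain, and growth is compared with that of vehicle-treated cultures to give percent inhibition.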"}, "[16]": {"settings": "at 5.0 µM (retest, dose inferred, filed as 0.5)"}, "[17]": {"settings": "at 50.0 µM (retest, dose inferred, filed as 5.0)"}}, "note": "About 79,000 compounds went through this panel and 15% of them were active in at least one assay; those are over-represented in the sample as a whole. A number with no mark means an inactive call. Active and inactive are the calls of the source. Rule as the data show it: active = growth inhibition above about 70%; inactive = the rest.", "data": [{"molecule": "O=c1nc2n(Cc3ccccc3)c3ccccc3nc-2c(=O)[nH]1", "values": [{"measurement": "growth inhibition", "setting": "[1]; at 1.2 µM", "result": 0, "unit": "%"}, {"measurement": "growth inhibition", "setting": "[1]; at 3.7 µM", "result": 2, "unit": "%"}, {"measurement": "growth inhibition", "setting": "[1]; at 11.0 µM", "result": 6, "unit": "%"}, {"measurement": "growth inhibition", "setting": "[1]; at 33.0 µM", "result": 4, "unit": "%"}, {"measurement": "growth inhibition", "setting": "[1]; at 100.0 µM", "result": 4, "unit": "%"}, {"measurement": "growth inhibition", "setting": "[2]; at 1.2 µM", "result": -1, "unit": "%"}, {"measurement": "growth inhibition", "setting": "[2]; at 3.7 µM", "result": 4, "unit": "%"}, {"measurement": "growth inhibition", "setting": "[2]; at 11.0 µM", "result": 2, "unit": "%"}, {"measurement": "growth inhibition", "setting": "[2]; at 33.0 µM", "result": 2, "unit": "%"}, {"measurement": "growth inhibition", "setting": "[2]; at 100.0 µM", "result": 3, "unit": "%"}, {"measurement": "growth inhibition", "setting": "[3]; at 1.2 µM", "result": 7, "unit": "%"}, {"measurement": "growth inhibition", "setting": "[3]; at 3.7 µM", "result": 30, "unit": "%"}, {"measurement": "growth inhibition", "setting": "[3]; at 11.0 µM", "result": "74% (active)"}, {"measurement": "growth inhibition", "setting": "[3]; at 33.0 µM", "result": "92% (active)"}, {"measurement": "growth inhibition", "setting": "[3]; at 100.0 µM", "result": "97% (active)"}, {"measurement": "growth inhibition", "setting": "[4]; at 1.2 µM", "result": -5, "unit": "%"}, {"measurement": "growth inhibition", "setting": "[4]; at 3.7 µM", "result": 5, "unit": "%"}, {"measurement": "growth inhibition", "setting": "[4]; at 11.0 µM", "result": "74% (active)"}, {"measurement": "growth inhibition", "setting": "[4]; at 33.0 µM", "result": "94% (active)"}, {"measurement": "growth inhibition", "setting": "[4]; at 100.0 µM", "result": "96% (active)"}, {"measurement": "growth inhibition", "setting": "[5]; at 1.2 µM", "result": -2, "unit": "%"}, {"measurement": "growth inhibition", "setting": "[5]; at 3.7 µM", "result": -1, "unit": "%"}, {"measurement": "growth inhibition", "setting": "[5]; [16]", "result": -15, "unit": "%"}, {"measurement": "growth inhibition", "setting": "[5]; at 11.0 µM", "result": 2, "unit": "%"}, {"measurement": "growth inhibition", "setting": "[5]; at 33.0 µM", "result": -1, "unit": "%"}, {"measurement": "growth inhibition", "setting": "[5]; [17]", "result": 13, "unit": "%"}, {"measurement": "growth inhibition", "setting": "[5]; at 50.0 µM", "result": 26.1, "unit": "%"}, {"measurement": "growth inhibition", "setting": "[5]; at 100.0 µM", "result": 1, "unit": "%"}, {"measurement": "growth inhibition", "setting": "[6]; at 1.2 µM", "result": -2, "unit": "%"}, {"measurement": "growth inhibition", "setting": "[6]; at 3.7 µM", "result": 3, "unit": "%"}, {"measurement": "growth inhibition", "setting": "[6]; [16]", "result": -2, "unit": "%"}, {"measurement": "growth inhibition", "setting": "[6]; at 11.0 µM", "result": 5, "unit": "%"}, {"measurement": "growth inhibition", "setting": "[6]; at 33.0 µM", "result": 6, "unit": "%"}, {"measurement": "growth inhibition", "setting": "[6]; [17]", "result": -5, "unit": "%"}, {"measurement": "growth inhibition", "setting": "[6]; at 50.0 µM", "result": 37.9, "unit": "%"}, {"measurement": "growth inhibition", "setting": "[6]; at 100.0 µM", "result": 12, "unit": "%"}, {"measurement": "growth inhibition", "setting": "[7]; at 1.2 µM", "result": 0, "unit": "%"}, {"measurement": "growth inhibition", "setting": "[7]; at 3.7 µM", "result": 3, "unit": "%"}, {"measurement": "growth inhibition", "setting": "[7]; at 11.0 µM", "result": 5, "unit": "%"}, {"measurement": "growth inhibition", "setting": "[7]; at 33.0 µM", "result": 1, "unit": "%"}, {"measurement": "growth inhibition", "setting": "[7]; at 100.0 µM", "result": 1, "unit": "%"}, {"measurement": "growth inhibition", "setting": "[8]; [16]", "result": 39, "unit": "%"}, {"measurement": "growth inhibition", "setting": "[8]; [17]", "result": "96% (active)"}, {"measurement": "growth inhibition", "setting": "[8]; at 50.0 µM", "result": "97.2% (active)"}, {"measurement": "growth inhibition", "setting": "[9]; at 1.2 µM", "result": -12, "unit": "%"}, {"measurement": "growth inhibition", "setting": "[9]; at 3.7 µM", "result": -7, "unit": "%"}, {"measurement": "growth inhibition", "setting": "[9]; at 11.0 µM", "result": 3, "unit": "%"}, {"measurement": "growth inhibition", "setting": "[9]; at 33.0 µM", "result": 5, "unit": "%"}, {"measurement": "growth inhibition", "setting": "[9]; at 100.0 µM", "result": 0, "unit": "%"}, {"measurement": "growth inhibition", "setting": "[10]; at 1.2 µM", "result": -3, "unit": "%"}, {"measurement": "growth inhibition", "setting": "[10]; at 3.7 µM", "result": -6, "unit": "%"}, {"measurement": "growth inhibition", "setting": "[10]; [16]", "result": 19, "unit": "%"}, {"measurement": "growth inhibition", "setting": "[10]; at 11.0 µM", "result": -3, "unit": "%"}, {"measurement": "growth inhibition", "setting": "[10]; at 33.0 µM", "result": -6, "unit": "%"}, {"measurement": "growth inhibition", "setting": "[10]; [17]", "result": 1, "unit": "%"}, {"measurement": "growth inhibition", "setting": "[10]; at 50.0 µM", "result": 11.4, "unit": "%"}, {"measurement": "growth inhibition", "setting": "[10]; at 100.0 µM", "result": -8, "unit": "%"}, {"measurement": "growth inhibition", "setting": "[11]; at 1.2 µM", "result": -2, "unit": "%"}, {"measurement": "growth inhibition", "setting": "[11]; at 3.7 µM", "result": 3, "unit": "%"}, {"measurement": "growth inhibition", "setting": "[11]; at 11.0 µM", "result": 67, "unit": "%"}, {"measurement": "growth inhibition", "setting": "[11]; at 33.0 µM", "result": "93% (active)"}, {"measurement": "growth inhibition", "setting": "[11]; at 100.0 µM", "result": "96% (active)"}, {"measurement": "growth inhibition", "setting": "[12]; at 1.2 µM", "result": -3, "unit": "%"}, {"measurement": "growth inhibition", "setting": "[12]; at 3.7 µM", "result": 3, "unit": "%"}, {"measurement": "growth inhibition", "setting": "[12]; at 11.0 µM", "result": 65, "unit": "%"}, {"measurement": "growth inhibition", "setting": "[12]; at 33.0 µM", "result": "93% (active)"}, {"measurement": "growth inhibition", "setting": "[12]; at 100.0 µM", "result": "97% (active)"}, {"measurement": "growth inhibition", "setting": "[13]; at 1.2 µM", "result": -2, "unit": "%"}, {"measurement": "growth inhibition", "setting": "[13]; at 3.7 µM", "result": 11, "unit": "%"}, {"measurement": "growth inhibition", "setting": "[13]; at 11.0 µM", "result": "74% (active)"}, {"measurement": "growth inhibition", "setting": "[13]; at 33.0 µM", "result": "94% (active)"}, {"measurement": "growth inhibition", "setting": "[13]; at 100.0 µM", "result": "97% (active)"}, {"measurement": "growth inhibition", "setting": "[14]; [16]", "result": 37, "unit": "%"}, {"measurement": "growth inhibition", "setting": "[14]; [17]", "result": 39, "unit": "%"}, {"measurement": "growth inhibition", "setting": "[14]; at 50.0 µM", "result": 26.6, "unit": "%"}, {"measurement": "growth inhibition", "setting": "[15]; at 1.2 µM", "result": 0, "unit": "%"}, {"measurement": "growth inhibition", "setting": "[15]; at 3.7 µM", "result": 1, "unit": "%"}, {"measurement": "growth inhibition", "setting": "[15]; at 11.0 µM", "result": 4, "unit": "%"}, {"measurement": "growth inhibition", "setting": "[15]; at 33.0 µM", "result": 9, "unit": "%"}, {"measurement": "growth inhibition", "setting": "[15]; at 100.0 µM", "result": 9, "unit": "%"}]}]}
